Measured values reported in PubChem BioAssay (NCATS).
Results filed as inconclusive are left out. Where a call stands in place of a potency, no number is given. Activity calls are given as the source filed them. Unless noted, the call rests on the fitted dose curve; in most records, active means well fitted curve in the direction sought with a large enough effect; inconclusive means small, poorly fitted or top-dose-only effect, or another doubt; inactive means no such curve, though single readings can be large; an effect the other way counts as inactive or inconclusive.

How the values were obtained:
[1] = molecular target: DNA repair nuclease/redox regulator APEX1 (Homo sapiens) (UniProt P27695); experiment: qHTS Validation Assay for Inhibitors of the Human Apurinic/apyrimidinic Endonuclease 1 (APE1) (AID 1705;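 further: TAMRA fluorescence gain over two minutes as APE1 cuts a quenched THF abasic duplex; series mostly up to about 57 µM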)
Procedure, shortened: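 Substrate: 50 nM final fluorophore/quencher THF-abasic duplex. Enzyme preincubated with compounds 15 min, RT. Progress derived from fluorescence difference, third minus first kinetic read.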

[2] = Counterscreen for APE1 Inhibitors: Fluorescent Dye Displacement Validation Assay (AID 1707)
Procedure, shortened: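 Endpoint fluorescence read at 480 nm excitation / 540 nm emission; DNA-binding compounds lower signal by displacing 250 nM Thiazole Orange from 50 nM dsDNA containing a tetrahydrofuran abasic site, Tris-HCl pH7.5 buffer with NaCl and MgCl2.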

[3] = molecular target: Endonuclease 4 (Escherichia coli (strain K12)) (UniProt P0A6C1); experiment: Counterscreen for APE1 Inhibitors: qHTS Validation Assay for Inhibitors of Endonuclease IV (AID 1708)
Procedure, shortened: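 Conditions: 2 nM enzyme, 50 nM TAMRA/BHQ-2 substrate, pH 7.5 Tris buffer with 2 mM MgCl2, RT. Compound preincubation 15 min; readout three fluorescence reads 60 s apart, third-minus-first.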

[4] = qHTS for differential inhibitors of proliferation of Plasmodium falciparum line 7G8 (AID 1815);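 further: parasite growth measured after three days of incubation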; further: potency means the concentration at half of the fitted maximal effect
[5] = qHTS for differential inhibitors of proliferation of Plasmodium falciparum line GB4 (AID 1816); conditions: Potency: Plasmodium falciparum GB4 proliferation inhibition;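 further: parasite growth measured after 72 h incubation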
[6] = qHTS for differential inhibitors of proliferation of Plasmodium falciparum line 3D7 (AID 1876);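 further: parasite growth measured after three days of culture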
[7] = qHTS for differential inhibitors of proliferation of Plasmodium falciparum line D10 (AID 1877);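 further: parasites grown with compound for 72 h before DNA staining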
[8] = qHTS for differential inhibitors of proliferation of Plasmodium falciparum line Dd2 (AID 1882); conditions: Potency: Plasmodium falciparum Dd2 proliferation inhibition; further: series mostly up to about 29 µM; nearly all actives have a fitted effect of over 65% in size
Procedure, shortened: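 SYBR Green DNA fluorescence (ex 485, em 535 nm) after overnight lysis quantifies parasite growth; compound exposure lasted 72 h at 37 C on infected red cells at 2.5% hematocrit, 0.3% parasitemia (final). Artemisinin 0.29 uM and vehicle wells define normalization.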

[9] = qHTS for differential inhibitors of proliferation of Plasmodium falciparum line W2 (AID 1883); conditions: Potency: Plasmodium falciparum W2 proliferation inhibition;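 further: parasites grown with compound for 72 h before lysis and staining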; further: potency means the concentration at half of the fitted maximal effect
[10] = qHTS for differential inhibitors of proliferation of Plasmodium falciparum line HB3 (AID 1886); conditions: Potency: Plasmodium falciparum HB3 proliferation inhibition;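 further: parasites grown with compound for 72 h before SYBR Green readout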
[11] = qHTS Assay for Modulators of Human Peripheral Myelin Protein 22 (PMP22) Expression/Activity (AID 1967; active means well fitted curve in the direction sought with a large enough effect in the signal ratio; the % refers to the signal ratio)
Procedure, shortened: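 Engineered MSC80 cells, Pmp22-promoter green and EF-alpha red luciferase reporters; 24h compound treatment at 37 °C. Concentration-response fits on green, red and ratio signals, each overlap-corrected, with %Activity normalized to untreated wells.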

[12] = molecular target: ATP-dependent DNA helicase Q1 (Homo sapiens) (UniProt P46063); experiment: qHTS Validation Assay for Inhibitors of RecQ-Like Dna Helicase 1 (RECQ1) (AID 2353)
Procedure, shortened: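 RECQ1T1 50 nM; forked duplex (20 bp + 30-nt ss tails) 200 nM, ATP 2 mM final; pH 8.0, 2 mM MgCl2, 2.5 ug/ml poly(dI-dC); 15 min compound preincubation; discontinuous kinetic read over 2 h at RT.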

[13] = Cytometric Cell-Based qHTS for Inhibitors of the mTORC1 Signaling Pathway in MEF (Tsc2-/-, p53-/-) Cells (AID 2660);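 further: Tsc2 and p53 null MEFs carrying empty vector with compound for 24 h; percent of cells above a phospho-rpS6 to PI ratio cutoff in each well; series mostly up to about 38 µM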
Procedure, shortened: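 Cells are plated, treated with compound for 24 hrs at 37 degree Celsius, then fixed, blocked and immunostained for phospho-rpS6 Ser235/236. Propidium iodide counterstain follows. Per-well % positive cells is derived from the PI-normalized phospho-S6 signal.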

[14] = High Content Imaging Cell-Based qHTS for Inhibitors of the mTORC1 Signaling Pathway in MEF (Tsc2-/-, p53-/-) Cells (AID 2666);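 further: percent of cells scored positive for phospho-rpS6 Ser235/236 immunostaining by imaging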
Procedure, shortened: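 MEF Tsc2-/- p53-/- (empty vector), DMEM/10% FBS; cpd 24 h 37 °C; PFA fix, Alexa-488 p-rpS6 S235/236 Ab, Hoechst; imaged; rapamycin-defined inhibition; % positive cells/well.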

[15] = High Content Imaging Cell-Based qHTS for Inhibitors of the mTORC1 Signaling Pathway in MEF Cells (AID 2667);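 further: Tsc2-/- p53-/- MEFs stably re-expressing wild-type Tsc2 exposed 24 h; series mostly up to about 38 µM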
Procedure, shortened: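 Read-out is the share of phospho-rpS6-positive cells per well, from Hoechst-normalized Alexa-488 Ser235/236 staining imaged on IN Cell. Cells: WT Tsc2-expressing Tsc2-/-, p53-/- MEFs exposed to compound for 24 hrs.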

[16] = Cytometry Cell-Based qHTS for Inhibitors of the mTORC1 Signaling Pathway in MEF cells (AID 2668);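 further: Tsc2-/- p53-/- mouse embryonic fibroblasts stably re-expressing wild-type Tsc2; percent cells positive for phospho-rpS6 Ser235/236 relative to propidium iodide stain; series mostly up to about 38 µM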
Procedure, shortened: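 In MEFs grown in DMEM + 10% FBS, a 24 hrs compound exposure preceded imaging of phospho-rpS6 Ser235/236 by laser-scanning cytometry.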

[17] = molecular target: DNA polymerase III PolC-type (Bacillus subtilis (strain 168)) (UniProt P13267); experiment: qHTS Validation Assay for the Inhibitors of DNA Replication in Gram-Positive Bacteria (AID 485295);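 further: reconstituted holoenzyme with PolC plus beta clamp SSB and primase; PicoGreen fluorescence of double-stranded DNA made on primed circular M13 template; series mostly up to about 57 µM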
Procedure, shortened: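 Inhibition of DNA synthesis by the reconstituted PolC holoenzyme, monitored through PicoGreen staining of dsDNA formed from ssM13Gori, dNTPs and NTPs, with compound preincubation and room-temperature reaction.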

[18] = molecular target: Tumor susceptibility gene 101 protein (Homo sapiens) (UniProt Q99816); experiment: qHTS Validation Assay for Iinhibitors of HIV-1 Budding by Blocking the Interaction of PTAP/TSG101 (AID 485342; calls by dose curve)
Procedure, shortened: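 Compound wells held the Tsg101 binding domain (10 uM) and a FITC-conjugated PTAP peptide (50 nM) in buffer at pH 7.5 containing 0.15 M NaCl and 0.01% Tween 20; polarization was recorded after 20 min, r.t.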

[19] = qHTS Assay for Identification of Small Molecule Inducers of Hypoxia Response (AID 2120; active means well fitted curve in the direction sought with a large enough effect in the signal ratio, with a control signal flat, not every such curve was filed as active; the % refers to the signal ratio)
Procedure, shortened: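 Reporter induction read as the CCF4 blue/green (460nm/530nm) emission ratio after 2.5 h dye loading at room temperature. ME-180 HRE-beta-lactamase cells received titrated compounds for 17 h at 37 degrees Celsius; AC50 values derived.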

[20] = molecular target: RecQ-like DNA helicase BLM (Homo sapiens) (UniProt P54132); experiment: qHTS Validation Assay for Inhibitors of Bloom's syndrome helicase (BLM) (AID 2364)
Procedure, shortened: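 50 nM BLM preincubated 15 min at room temperature with compound in pH 8.0 Tris buffer containing 2.5 ug/ml poly(dI-dC); started with 200 nM TAMRA/BHQ-2 forked duplex and 2 mM ATP (final). Unwinding read as TAMRA fluorescence increase, two reads 2 h apart.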

Chain of DNA polymerase III PolC-type (Bacillus subtilis (strain 168)) (P13267 whole entry, looked up): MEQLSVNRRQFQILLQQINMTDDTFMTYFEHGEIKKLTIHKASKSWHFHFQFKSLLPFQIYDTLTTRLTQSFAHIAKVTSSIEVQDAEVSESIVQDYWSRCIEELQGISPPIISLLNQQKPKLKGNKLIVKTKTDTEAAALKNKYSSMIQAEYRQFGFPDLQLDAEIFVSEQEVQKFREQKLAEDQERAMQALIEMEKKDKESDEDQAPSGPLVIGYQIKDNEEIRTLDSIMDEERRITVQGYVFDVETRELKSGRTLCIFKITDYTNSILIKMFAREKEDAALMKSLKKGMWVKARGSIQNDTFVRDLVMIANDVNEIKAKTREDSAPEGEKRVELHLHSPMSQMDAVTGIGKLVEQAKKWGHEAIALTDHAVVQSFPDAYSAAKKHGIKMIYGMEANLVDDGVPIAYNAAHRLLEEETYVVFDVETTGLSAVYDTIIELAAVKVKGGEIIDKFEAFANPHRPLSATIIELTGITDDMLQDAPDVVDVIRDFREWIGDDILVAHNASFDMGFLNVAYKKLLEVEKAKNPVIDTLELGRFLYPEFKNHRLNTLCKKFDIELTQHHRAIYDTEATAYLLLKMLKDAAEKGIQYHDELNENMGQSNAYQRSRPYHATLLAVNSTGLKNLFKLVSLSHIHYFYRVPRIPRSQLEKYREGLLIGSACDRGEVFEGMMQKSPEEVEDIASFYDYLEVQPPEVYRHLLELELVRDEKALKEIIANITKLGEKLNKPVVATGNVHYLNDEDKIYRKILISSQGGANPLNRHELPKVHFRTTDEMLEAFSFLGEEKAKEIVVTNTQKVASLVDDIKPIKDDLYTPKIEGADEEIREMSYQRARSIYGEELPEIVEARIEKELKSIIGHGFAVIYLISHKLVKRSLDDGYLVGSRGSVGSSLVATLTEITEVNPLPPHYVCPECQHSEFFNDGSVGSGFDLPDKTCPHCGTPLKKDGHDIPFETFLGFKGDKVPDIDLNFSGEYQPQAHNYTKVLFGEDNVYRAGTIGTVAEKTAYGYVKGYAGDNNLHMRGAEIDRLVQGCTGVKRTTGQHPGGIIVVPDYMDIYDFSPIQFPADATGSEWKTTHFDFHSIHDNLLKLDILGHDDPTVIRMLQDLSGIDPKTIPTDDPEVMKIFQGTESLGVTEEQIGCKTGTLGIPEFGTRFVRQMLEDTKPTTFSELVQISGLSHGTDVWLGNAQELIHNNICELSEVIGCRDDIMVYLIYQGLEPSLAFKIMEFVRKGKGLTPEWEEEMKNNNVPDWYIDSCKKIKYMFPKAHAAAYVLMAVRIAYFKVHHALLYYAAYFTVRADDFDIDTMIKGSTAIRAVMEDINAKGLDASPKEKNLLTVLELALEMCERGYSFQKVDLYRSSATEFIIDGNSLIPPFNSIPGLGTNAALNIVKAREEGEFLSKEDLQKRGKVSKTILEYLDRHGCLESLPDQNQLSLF
Chain of Tumor susceptibility gene 101 protein (Homo sapiens) (Q99816 whole entry, looked up, the tested form may be a part): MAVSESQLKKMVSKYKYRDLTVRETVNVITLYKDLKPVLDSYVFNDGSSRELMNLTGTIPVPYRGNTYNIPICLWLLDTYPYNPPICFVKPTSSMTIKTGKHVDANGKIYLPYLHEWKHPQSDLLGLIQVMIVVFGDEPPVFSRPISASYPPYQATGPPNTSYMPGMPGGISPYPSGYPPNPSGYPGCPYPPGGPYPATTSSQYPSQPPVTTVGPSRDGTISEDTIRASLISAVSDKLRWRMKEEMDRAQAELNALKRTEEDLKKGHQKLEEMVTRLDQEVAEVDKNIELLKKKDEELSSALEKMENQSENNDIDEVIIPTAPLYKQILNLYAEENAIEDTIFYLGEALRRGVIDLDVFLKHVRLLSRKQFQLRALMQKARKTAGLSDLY
Chain of DNA repair nuclease/redox regulator APEX1 (Homo sapiens) (P27695 whole entry, looked up): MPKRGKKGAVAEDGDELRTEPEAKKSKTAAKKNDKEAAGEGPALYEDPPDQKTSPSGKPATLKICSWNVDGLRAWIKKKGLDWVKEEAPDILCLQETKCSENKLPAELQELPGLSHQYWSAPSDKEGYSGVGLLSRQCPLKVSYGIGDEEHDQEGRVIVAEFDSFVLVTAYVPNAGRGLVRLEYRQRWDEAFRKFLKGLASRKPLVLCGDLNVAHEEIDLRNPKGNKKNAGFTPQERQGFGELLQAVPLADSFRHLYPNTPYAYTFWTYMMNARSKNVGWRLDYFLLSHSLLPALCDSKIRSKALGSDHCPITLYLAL
Chain of ATP-dependent DNA helicase Q1 (Homo sapiens) (P46063 whole entry, looked up): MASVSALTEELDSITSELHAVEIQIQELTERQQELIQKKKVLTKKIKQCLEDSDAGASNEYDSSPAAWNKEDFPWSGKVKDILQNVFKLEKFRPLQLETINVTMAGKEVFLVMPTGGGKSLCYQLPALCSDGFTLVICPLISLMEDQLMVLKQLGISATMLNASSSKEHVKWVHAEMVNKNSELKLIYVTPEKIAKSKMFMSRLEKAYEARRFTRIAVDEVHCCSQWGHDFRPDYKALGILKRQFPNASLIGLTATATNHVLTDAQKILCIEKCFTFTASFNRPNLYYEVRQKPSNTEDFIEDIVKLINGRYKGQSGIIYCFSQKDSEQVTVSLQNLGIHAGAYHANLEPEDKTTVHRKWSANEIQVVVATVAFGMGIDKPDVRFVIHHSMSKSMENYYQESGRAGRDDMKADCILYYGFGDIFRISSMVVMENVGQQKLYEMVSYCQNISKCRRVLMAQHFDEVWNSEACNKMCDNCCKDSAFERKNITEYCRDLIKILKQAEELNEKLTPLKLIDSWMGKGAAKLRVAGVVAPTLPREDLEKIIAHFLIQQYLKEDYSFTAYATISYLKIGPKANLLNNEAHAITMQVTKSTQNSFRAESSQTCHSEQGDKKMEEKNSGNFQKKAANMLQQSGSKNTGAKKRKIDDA
Chain of RecQ-like DNA helicase BLM (Homo sapiens) (P54132 whole entry, looked up): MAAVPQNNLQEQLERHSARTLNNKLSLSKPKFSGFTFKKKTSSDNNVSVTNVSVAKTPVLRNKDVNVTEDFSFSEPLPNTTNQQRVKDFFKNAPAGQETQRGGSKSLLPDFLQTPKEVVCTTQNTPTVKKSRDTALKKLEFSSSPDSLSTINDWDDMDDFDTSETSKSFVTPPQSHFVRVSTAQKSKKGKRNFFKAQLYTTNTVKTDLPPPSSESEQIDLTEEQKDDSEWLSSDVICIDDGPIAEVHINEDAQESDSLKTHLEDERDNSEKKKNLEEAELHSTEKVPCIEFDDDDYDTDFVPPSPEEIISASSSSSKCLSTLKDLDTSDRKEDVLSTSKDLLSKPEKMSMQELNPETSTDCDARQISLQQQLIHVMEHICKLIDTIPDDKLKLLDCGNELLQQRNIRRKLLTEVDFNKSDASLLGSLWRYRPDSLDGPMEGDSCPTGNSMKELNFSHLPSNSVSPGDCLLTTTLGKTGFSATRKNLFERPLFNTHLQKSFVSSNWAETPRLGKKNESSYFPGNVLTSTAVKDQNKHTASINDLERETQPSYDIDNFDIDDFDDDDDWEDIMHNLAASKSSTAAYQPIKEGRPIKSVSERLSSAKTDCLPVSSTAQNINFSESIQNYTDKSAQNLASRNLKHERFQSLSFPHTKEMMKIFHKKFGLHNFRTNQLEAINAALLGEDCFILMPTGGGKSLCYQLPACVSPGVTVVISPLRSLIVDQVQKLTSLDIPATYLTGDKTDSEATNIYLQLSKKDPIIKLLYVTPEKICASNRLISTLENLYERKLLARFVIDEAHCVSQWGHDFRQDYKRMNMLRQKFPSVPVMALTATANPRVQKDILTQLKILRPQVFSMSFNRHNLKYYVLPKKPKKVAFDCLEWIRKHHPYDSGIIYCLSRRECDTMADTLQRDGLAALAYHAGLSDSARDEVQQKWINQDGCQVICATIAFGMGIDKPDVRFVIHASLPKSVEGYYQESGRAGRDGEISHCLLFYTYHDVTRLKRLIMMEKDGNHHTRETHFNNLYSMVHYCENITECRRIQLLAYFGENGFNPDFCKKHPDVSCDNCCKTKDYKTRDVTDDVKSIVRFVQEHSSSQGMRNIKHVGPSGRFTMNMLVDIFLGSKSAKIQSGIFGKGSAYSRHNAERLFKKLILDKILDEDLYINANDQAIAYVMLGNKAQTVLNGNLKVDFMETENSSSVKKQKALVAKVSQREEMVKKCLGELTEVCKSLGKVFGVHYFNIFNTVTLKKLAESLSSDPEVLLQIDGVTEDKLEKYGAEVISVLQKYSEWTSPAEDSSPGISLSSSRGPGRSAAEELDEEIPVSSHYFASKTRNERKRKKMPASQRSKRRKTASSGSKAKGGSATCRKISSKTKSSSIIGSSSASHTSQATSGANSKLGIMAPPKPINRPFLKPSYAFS

SMILES | outcome [1] | outcome [2] | outcome [3] | Potency [4] | Potency [5] | Potency [6] | Potency [7] | Potency [8] | Potency [9] | Potency [10] | outcome [11] | outcome [12] | outcome [13] | Potency [14] | outcome [15] | Potency [16] | outcome [17] | outcome [18] | outcome [19] | outcome [20]
CCN1CCCC1CNC(=O)c1cc(S(N)(=O)=O)ccc1OC (configuration not stated) | inactive | inactive | inactive | inactive | inactive | inactive | inactive | inactive | inactive | inactive | inactive | inactive | inactive | inactive | inactive | inactive | inactive | inactive | – | –
Cc1ccnc2c1NC(=O)c1cccnc1N2C1CC1 | – | – | – | – | – | – | – | – | – | – | – | – | – | – | – | – | – | – | inactive | –
NC(=O)c1cccc(N)c1 | inactive | inactive | inactive | inactive | inactive | inactive | inactive | inactive | inactive | inactive | – | inactive | inactive | inactive | inactive | inactive | inactive | inactive | – | inactive
N[C@@H](Cc1ccc(O)c(O)c1)C(=O)O | – | – | – | – | – | – | – | – | – | – | – | – | inactive | inactive | inactive | inactive | inactive | inactive | – | –
OCc1ccc(-c2nn(Cc3ccccc3)c3ccccc23)o1 | inactive | inactive | – | – | – | – | inactive | – | 8.91 µM (active) | – | – | inactive | inactive | inactive | inactive | inactive | inactive | inactive | – | –
Nc1nc(N)c2nc(CNc3ccc(C(=O)NC(CCC(=O)O)C(=O)O)cc3)cnc2n1 (configuration not stated) | – | inactive | – | inactive | – | inactive | – | inactive | inactive | inactive | inactive | inactive | inactive | inactive | inactive | inactive | inactive | inactive | – | –
CC1CC2C3CCC4=CC(=O)C=C[C@]4(C)[C@@]3(F)[C@@H](O)C[C@]2(C)[C@@]1(O)C(=O)CO (some centres not stated) | – | – | – | – | – | – | – | – | – | – | – | – | inactive | inactive | inactive | inactive | inactive | inactive | – | –
CC(C)(C)NC(=O)[C@H]1CC[C@H]2[C@@H]3CC[C@H]4NC(=O)C=C[C@]4(C)[C@H]3CC[C@]12C | inactive | inactive | inactive | 10 µM (active) | – | – | – | inactive | 10 µM (active) | – | – | inactive | – | – | – | – | – | – | – | –
Cc1ccc(S(=O)(=O)N[C@@H](Cc2ccccc2)C(=O)CCl)cc1 | inactive | inactive | – | – | – | – | inactive | – | 11.2 µM (active) | inactive | – | inactive | – | – | – | – | inactive | inactive | – | –
